VDR inhibitor: inhibitors of human vitamin D receptor | P11473 | VDR-SRC2-3 peptide fluorescence polarization, 2 h | Potency, µM, inactives show max response, negative = inhibition, hits mostly inhibitors | 400,000 compounds, 0.93% hits; also: potency is read from the fitted curve at half-maximal effect
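Measured by FP: displacement of SRC2-3 coactivator peptide from VDR by library compounds, following a two-hour ambient incubation.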
Sfp PPTase inh: inhibitors of Bacillus subtilis Sfp phosphopantetheinyl transferase; Q9F4F7; Biochemical Sfp PPTase activity, qHTS; Potency, µM, inactives show largest response in the series, negative = inhibition, most hits filed as inhibitors; 310,000 compounds, 3.5% hits;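 also: the enzyme is Sfp with the accession as filed and its product quenches rhodamine fluorescence; potency is read from the fitted curve at half-maximal effect; 0% = enzyme reaction without inhibitor and -100% = no enzyme wells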
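Fluorescence-quenching assay with 15 nM Sfp, 5 uM rhodamine-CoA and 12.5 uM BHQ-2-labelled ybbR peptide in pH 7.6 Hepes/MgCl2 buffer. Enzyme was pre-incubated with compound for 15 min at room temperature. Rate was taken from the 30-min fluorescence change (525/598 nm).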
G9a block: inhibitors of human histone lysine methyltransferase G9a; Q96KQ7; G9a H3K9 monomethylation, AlphaScreen, 2 h; Potency, µM (titrated, usually from 102 µM), for the others: at the highest dose activity, negative = inhibition, usual class: inhibitors; 350,000 compounds, 8.8% hits; AID 504332; also: potency is read from the fitted curve at half-maximal effect; nearly all actives have a fitted effect of over 75% in size
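Chemiluminescent proximity detection of H3K9 monomethylation, read after 10 min bead incubation in the dark. Reaction: 20 nM G9a, 500 nM biotin-H3K9 peptide, 20 uM SAM cofactor, 2 h, room temperature, following 15 min enzyme-compound preincubation.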
CCT modulator: cytosolic chaperonin activity modulation; purified chaperonin ATPase assay, HTRF ADP detection, 30 min; activity change, % (test concentration not listed), hits read low; 360,000 compounds, 0.3% hits; in the data active = activity change below about -30%
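First, chaperonin was dispensed at 40 nM or 20 nM final depending on batch activity. Next, compounds were pinned at 76 uM and ATP added at 10 uM. After 30 min at 37 °C, ADP detection reagents ran 30 min at ambient temperature.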
PLK1 PBD inh: inhibitors of human PLK1 polo-box domain binding; P53350; Plk1 PBD binding of FITC phosphopeptide, fluorescence polarization; Potency, µM, for inactives: max response, negative = inhibition, actives largely listed as inhibitors; 360,000 compounds, 2.8% hits; also: potency is read from the fitted curve at half-maximal effect; series mostly up to about 57 µM; nearly all actives have a fitted effect of over 65% in size
Target sequence (P53350 whole entry, looked up, the tested form may be a part): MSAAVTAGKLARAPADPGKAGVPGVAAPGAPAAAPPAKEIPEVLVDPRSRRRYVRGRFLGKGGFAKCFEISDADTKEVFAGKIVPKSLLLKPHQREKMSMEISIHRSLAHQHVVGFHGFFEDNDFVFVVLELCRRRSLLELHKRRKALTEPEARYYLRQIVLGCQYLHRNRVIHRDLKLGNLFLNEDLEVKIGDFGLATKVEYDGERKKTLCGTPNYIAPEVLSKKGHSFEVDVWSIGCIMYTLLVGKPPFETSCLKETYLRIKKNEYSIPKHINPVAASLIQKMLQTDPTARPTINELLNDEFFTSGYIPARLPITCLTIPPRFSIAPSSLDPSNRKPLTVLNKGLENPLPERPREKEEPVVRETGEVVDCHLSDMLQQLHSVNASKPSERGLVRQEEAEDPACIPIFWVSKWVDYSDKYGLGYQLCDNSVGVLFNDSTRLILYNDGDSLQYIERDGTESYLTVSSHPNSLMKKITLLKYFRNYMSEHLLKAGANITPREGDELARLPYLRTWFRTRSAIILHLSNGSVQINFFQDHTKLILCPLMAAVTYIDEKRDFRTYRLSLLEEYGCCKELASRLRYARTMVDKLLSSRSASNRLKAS
Mm-Cpn inhibitor: inhibitors of Methanococcus maripaludis chaperonin TRiC (MmCpn); Potency, µM (series often up to 76.9 µM), inactives show at the highest dose activity, negative = inhibition, hits mostly inhibitors; AID 504842; purified Mm-Cpn ATPase, ADP Transcreener TR-FRET; 330,000 compounds, 0.031% hits; also: potency is read from the fitted curve at half-maximal effect; nearly all actives have a fitted effect of over 80% in size
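Quantitative HTS used 25 nM Mm-CPN and 10 uM ATP in magnesium/KCl Tris buffer, pH 7.4, with 1 mM DTT. Hydrolysis ran 30 min at 37°C; ADP was read by HTRF.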
Numbers without * were called inactive; ? = inconclusive; . = no result shown; [ ] = dose if it differs, or a comment. In the library only some 10% were active in any assay of this set; here they are far more common. Unless noted, calls follow the shape of the dose curve; as a rule, active = well fitted curve in the direction sought with a large enough effect; inconclusive = small, poorly fitted or top-dose-only effect, or another doubt; inactive = no such curve, though single readings can be large; an effect the other way counts as inactive or inconclusive. Unless noted, % is scaled to controls: 0 for no effect and ±100 for the full control effect.

SMILES | VDR inhibitor | Sfp PPTase inh | G9a block | CCT modulator | PLK1 PBD inh | Mm-Cpn inhibitor
Cc1cc(=O)oc2cc(OC3C=CC(C#CC(C)(C)C)OC3CO)ccc12 (configuration not stated) | . | -7% | . | . | . | .
CCOc1cc(/C=N/Nc2ccc(S(=O)(=O)Nc3ccccc3C(=O)O)cc2[N+](=O)[O-])cc(Cl)c1O | . | . | . | -1 | 7.5µM* | .
CCN(CC)S(=O)(=O)c1ccc(C)c(NC(=O)COc2ccc(Cl)cc2Br)c1 | -6% | 8% | 45µM* | -56* | -8% | 2%
CCOC(=O)c1sc(N)nc1C(C)(C)C | -22% | -11% | 16µM* | -1 | ? | 0%
Cc1cccc(C2N(c3nccs3)C(=O)C3CCCN32)c1 (configuration not stated) | -1% | ? | 7.9µM* | -1 | -14% | -1%
CN(Cc1cnccn1)C(=O)C1CCC(=O)N(CCc2ccccc2)C1 (configuration not stated) | 7% | 10% | -1% | 1 | 1% | 1%
O=c1c(-c2cc(F)cc(F)c2)nc2cnc(N3CCNCC3)nc2n1-c1ccccc1 | ? | -3% | 9%[0.501 µM] | . | . | .
O=C1C=C(c2ccccc2)C[C@@H](c2ccc(Cl)cc2)C1 | -10% | . | 3%[0.501 µM] | -1 | ? | 1%
Cc1ccc(/C=N/NC(=O)c2cccc3ccccc23)o1 | 4% | -17% | ? | 1 | 4% | 0%
Cc1ccc(NC(=O)CN2CCC(Cc3ccccc3)CC2)cc1S(=O)(=O)N(C)C | -11% | -30% | 8.9µM* | -1 | 2% | 5%
COc1ccc(NC(=O)c2ccccn2)cc1 | 7% | 8% | 9%[59 µM] | 1 | -8% | 1%
Fc1ccc(Br)cc1SCCc1ccncc1 | ? | -27% | 10%[0.501 µM] | -8 | ? | 2%
Nc1c(C(=O)NCc2cccs2)nnn1CC(=O)Nc1cccc(F)c1 | -1% | . | 5%[59 µM] | . | . | .
CC(=O)Nc1ccc2nc(NC(=O)C(Cl)(Cl)Cl)sc2c1 | -22% | 13% | 50µM* | -2 | -9% | 1%
CC/C(C)=N\N=C\c1c(O)n(CC)c2cc(C3=NNC(=O)CC3)ccc12 | -11% | -2% | 8.9µM* | -2 | 2% | -4%
COc1cc2c3c(c1)C(C)=CC(C)(C)N3C(=O)C2=O | -25% | 10% | 22µM* | 0 | -9% | 1%
Cc1ccc(N(C)C(=O)c2sc3nc4n(c(=O)c3c2C)CCCC4)cc1C | 16% | . | -3%[59 µM] | . | . | .
CC(C)Cc1nnc(NS(=O)(=O)c2ccccc2)s1 | . | . | . | 1 | ? | .
O=C(O)CSc1nnc2c(n1)[nH]c1ccccc12 | -18% | 50µM* | ? | -5 | 24µM* | 2%
CN1CCN(CC#CCC(O)(c2ccccc2)c2ccccc2)CC1 | -7% | 6% | 71µM* | -4 | -16% | 1%
O=C(NCCc1ccccc1)c1ccc(CSc2nc3ccncc3n2Cc2ccccc2)cc1 | 11% | . | -9%[59 µM] | . | . | .
Cc1nc2c(C(=O)NCCc3ccccc3)c[nH]n2c(=O)c1Cl | -9% | 20% | 50µM* | -3 | ? | 1%
COc1ccc(CCNC(=S)NC2CCN(Cc3ccccc3)CC2)cc1 | 23% | ? | 25µM* | -2 | 30µM* | -3%
Cc1ccc([N+](=O)[O-])cc1S(=O)(=O)n1ccnc1C | ? | 9% | ? | 0 | 4.2µM* | 2%
Cc1ccccc1NC(=O)/C(C#N)=C/c1ccc(-c2ccc(Cl)c(C(=O)O)c2)o1 | -10% | 10% | -22%[59 µM] | 2 | -2% | -4%
SMILES | VDR inhibitor | Sfp PPTase inh | G9a block | CCT modulator | PLK1 PBD inh | Mm-Cpn inhibitor
COc1ccc(NC(=S)Nc2cccnc2)c(OC)c1 | -19% | -21% | 50µM* | -4 | -8% | 1%
O=C(NC(=S)Nc1ccc(N2CCOCC2)c(Cl)c1)C(c1ccccc1)c1ccccc1 | -16% | 14% | -48%[59 µM] | 0 | 27µM* | -6%
CCc1ccccc1NC(=O)c1nn(-c2ccc(C)cc2)c(=O)c2c1c1ccccc1n2C | -3% | . | 13%[59 µM] | . | . | .
CCCCOc1ccc(C(=O)Nc2ccc3c(c2)CCCN3S(=O)(=O)c2ccc(C)cc2)cc1 | -1% | . | -5%[59 µM] | . | . | .
CNC(=S)N(CCc1c(C)[nH]c2ccc(Cl)cc12)Cc1cc(OC)c(OC)c(OC)c1 | -1% | 1% | 32µM* | -2 | 3% | -2%
Cc1cc(Cl)ccc1NC(=O)CCC(=O)O | -16% | 29% | 10%[59 µM] | -2 | 2% | 3%
COc1ccc(OC)c(/C=N/Nc2nc(C)cc(=O)[nH]2)c1 | 3% | ? | 45µM* | -1 | -4% | 0%
CCCNC(=S)N1CCN(C)CC1 | -28% | -23% | 10µM* | -4 | 1% | 1%
S=c1nc(Cc2ccccc2)[nH]c2ccccc12 | -15% | 29% | 19% | 2 | -10% | -3%
CCn1nc(C)c2c(-c3ccccc3)cc(=O)n(C(C)C(=O)NCCc3ccc(Cl)cc3)c21 (configuration not stated) | 15% | . | 5%[59 µM] | . | . | .
COc1ccc2c(CNCc3cccs3)c(C(=O)O)n(Cc3ccccc3C)c2c1 | -5% | . | -19%[59 µM] | . | . | .
CCOc1ccccc1NC(=O)CSC1=Nc2ccccc2C2=NC(CC(=O)NC3CCCCC3)C(=O)N12 (configuration not stated) | -16% | . | -23%[59 µM] | . | . | .
CSc1oc(-c2ccc(F)cc2)nc1S(=O)(=O)c1ccccc1 | 28% | 7% | ? | -1 | -7% | -3%
Nc1ccccc1SCc1cn2cccnc2n1 | -9% | -12% | 35µM* | -2 | ? | 0%
Cc1ccc(OCC(=O)NNC(=O)c2cccnc2)cc1 | -20% | 9% | 79µM* | -2 | 4% | 1%
CCC(C(=O)O)n1c(C(F)(F)F)nc2ccccc21 (configuration not stated) | 11% | 19% | 0%[12.7 µM] | 0 | -2% | 0%
CCc1c(C)sc(NC(=S)Nc2nc(C)cc(C)n2)c1C(=O)OC | -7% | -23% | -30% | 1 | 1% | -5%
COC(=O)CCC(C)C1CCC2C3C(O)C[C@@H]4CC(O)CC[C@@]4(C)C3CC(O)[C@]12C (some centres not stated) | 7% | -12% | . | . | . | .
COc1ccc(CCNC(=O)c2cc(C)nc3c2c(C)nn3-c2ccccc2)cc1OC | 1% | . | -10%[59 µM] | . | . | .
Cc1ccc(-n2nnnc2CNC(=O)c2ccccc2)cc1C | 13% | . | 2%[59 µM] | . | . | .
NC1=NC(c2cccc(Cl)c2)n2c(nc3ccccc32)N1 (configuration not stated) | -20% | . | -10%[59 µM] | . | . | .
CCOC(=O)Cn1nnnc1CN(Cc1cccs1)Cc1cc2cc(C)cc(C)c2[nH]c1=O | 9% | 16µM* | ? | -3 | -4% | -17%

Compound activity: PubChem, National Center for Advancing Translational Sciences (NCATS)
